# In PubChem BioAssay:
# Calls of active or inactive are those of the source.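 Rule for the calls, unless noted: active = calcium signal rise more than 3 SD above the low-dose agonist control mean, in both duplicate plates and the primary screen; inactive = the rest.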
# Assay: calcium flux activation in mu-opioid HEK293 cells, confirmation, counter-screen for TRPC4 activator project, cell-based, HEK293 mu-opioid receptor line (AID 449723;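 active = hit in primary screen, with calcium signal over 5 SD above buffer well mean in both duplicates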;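 note: counter screen cells carry the mu-opioid receptor alone and lack TRPC4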)
# Details: Fluo-4 calcium fluorescence, at 10 µM
row,Compound,outcome
1,COc1ccccc1C(=O)Nc1ccc2c(c1)CCCN2C(=O)c1cccs1,inactive
2,COCCNc1c2c(nc3ccccc13)CCC2,inactive
3,Cc1onc(-c2c(F)cccc2Cl)c1C(=O)N(C)CC(=O)Nc1cccc(F)c1,inactive
4,Cc1cc(C)c(S(=O)(=O)c2ccccc2C)c(OCC(C)(C)C)n1,inactive
5,CCCn1c(=O)c2ccccc2n2c(SCCOc3ccccc3)nnc12,inactive
6,CCOc1ccccc1N(C(=O)c1snc(C(N)=O)c1N)C(C(=O)NCc1ccccc1)c1ccc(O)cc1 (configuration not stated),inactive
7,Cc1oc(-c2ccoc2)nc1CN(Cc1ccccc1)CC1CC1,inactive
8,CCCN1CN(Cc2ccco2)c2nc3ccccc3n2C1,inactive
9,O=C(O)c1ccc(CSc2nc(-c3ccc(Cl)cc3)cc(C(F)(F)F)n2)cc1,inactive
10,CCCCc1nc2ccccc2c(N)c1CCC (tested in a mixture with another compound),inactive
11,CCOC(=O)c1c(NC(=O)/C=C/C(=O)O)sc(C)c1-c1ccc(C(C)(C)C)cc1,inactive
12,C=C(C)Cn1c(SCC)nc2ccccc2c1=O,inactive
13,O=C(Nc1ccccc1N1CCN(C(=O)c2ccc(Cl)cc2)CC1)c1cccc([N+](=O)[O-])c1,inactive
14,CCOC(=O)C1(CCc2ccccc2)CCN(Cc2ccccn2)CC1,inactive
15,c1csc(CNc2nc(-c3cccs3)nc3ccccc23)c1,inactive
16,O=C(c1cccc(C(=O)N2CCN(c3ccccc3)CC2)c1)N1CCN(c2ccccc2)CC1,inactive
17,CCCCN(CCCC)/C(N)=N/c1nc(C)cc(C)n1,inactive
18,O=C(C1CCN(CC2CC=CCC2)CC1)N(CCc1ccccc1)Cc1ccccc1 (configuration not stated),inactive
19,CCOC(=O)c1c(NC(=O)C2CC(Cl)=CCC2C(=O)O)sc2c1CCCCC2 (configuration not stated),inactive
20,COc1ccc(C)cc1N(C(=O)c1snc(C(N)=O)c1N)C(C(=O)NC1CCCCC1)c1ccc(C)o1 (configuration not stated),inactive
21,CCOC(=O)c1c(N)sc(C(O)(C(F)(F)F)C(F)(F)F)c1-c1ccccc1,inactive
22,CNc1nc(NCc2ccccc2)c2ccccc2n1,inactive

# Assay: calcium flux enhancement in mu-opioid HEK293 cells, confirmation, counter-screen for TRPC4 allosteric potentiator project, cell-based, HEK293 mu-opioid receptor line (AID 449724);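 note: HEK293 cells carrying mu-opioid receptor only with no TRPC4 channel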
# Details: Fluo-4 calcium flux, at 10 µM, compound added before EC20 DAMGO stimulus
row,Compound,outcome
1,CN(C)CCCN(Cc1cc2cc3c(cc2[nH]c1=O)OCO3)C(=S)NCc1ccco1,inactive
2,Cc1cc(OCC(=O)Nc2ccc(N3CCN(C)CC3)cc2)ccc1Cl,inactive
3,O=C(Nc1ccccc1Oc1cccnc1)C1CCCN(Cc2ccc(F)cc2)C1 (configuration not stated),inactive
4,Cc1ncsc1CCOC(=O)c1cccc([N+](=O)[O-])c1,inactive
5,N#C/C(=N\Nc1cccc([N+](=O)[O-])c1)C(=O)c1ccc(Br)cc1,inactive
6,CC(NC(=O)c1ccco1)C(c1cccs1)N1CCN(c2ccccc2)CC1 (configuration not stated),inactive
7,O=C(Cc1ccccc1[N+](=O)[O-])OCc1cccc([N+](=O)[O-])c1,inactive
8,CCOc1cc(CNCCCN2CCOCC2)cc(Br)c1OCc1ccccc1Cl,inactive
9,O=C(NCCN1CCOCC1)c1cc2sccc2n1Cc1ccc(F)cc1,inactive
10,Cn1c(-c2ccc(F)cc2)cnc1NCc1ccc(F)cc1F,inactive
11,Cc1[nH]c2ccc(C(=O)OC(C)C(=O)N(C)c3ccccc3)cc2c1C (configuration not stated),inactive
12,COc1cc(/C=C2\SC(=O)N(c3ccccc3Cl)C2=O)cc([N+](=O)[O-])c1O,inactive
13,Cc1ccc2nc(C)cc(Nc3ccc4c(c3)OCCO4)c2c1,inactive
14,CC1CCN(CCCOc2ccc(OCc3ccccc3)cc2)CC1,inactive
15,COCCn1c(SCC(=O)c2ccccc2)nc2ccccc2c1=O,inactive
16,O=C(c1ccco1)N1CCN(C/C=C/c2ccccc2)CC1,inactive
17,Nc1cc(N2CCCCC2)c([N+](=O)[O-])cc1Cl,inactive
18,Cc1cc(Cl)c2oc(C(=O)N(C)Cc3nccn3C)c(C)c2c1,inactive
19,COc1ccccc1C(=O)Nc1ccc2c(c1)CCCN2C(=O)c1cccs1,inactive
20,COCCNc1c2c(nc3ccccc13)CCC2,inactive

row,Compound,outcome
1,Cc1onc(-c2c(F)cccc2Cl)c1C(=O)N(C)CC(=O)Nc1cccc(F)c1,inactive
2,Cc1cc(C)c(S(=O)(=O)c2ccccc2C)c(OCC(C)(C)C)n1,inactive
3,CCCn1c(=O)c2ccccc2n2c(SCCOc3ccccc3)nnc12,inactive
4,CCOc1ccccc1N(C(=O)c1snc(C(N)=O)c1N)C(C(=O)NCc1ccccc1)c1ccc(O)cc1 (configuration not stated),inactive
5,Cc1oc(-c2ccoc2)nc1CN(Cc1ccccc1)CC1CC1,inactive
6,CCCN1CN(Cc2ccco2)c2nc3ccccc3n2C1,inactive
7,O=C(O)c1ccc(CSc2nc(-c3ccc(Cl)cc3)cc(C(F)(F)F)n2)cc1,inactive
8,CCCCc1nc2ccccc2c(N)c1CCC (tested in a mixture with another compound),inactive
9,CCOC(=O)c1c(NC(=O)/C=C/C(=O)O)sc(C)c1-c1ccc(C(C)(C)C)cc1,inactive
10,C=C(C)Cn1c(SCC)nc2ccccc2c1=O,inactive
11,O=C(Nc1ccccc1N1CCN(C(=O)c2ccc(Cl)cc2)CC1)c1cccc([N+](=O)[O-])c1,inactive
12,CCOC(=O)C1(CCc2ccccc2)CCN(Cc2ccccn2)CC1,inactive
13,c1csc(CNc2nc(-c3cccs3)nc3ccccc23)c1,inactive
14,O=C(c1cccc(C(=O)N2CCN(c3ccccc3)CC2)c1)N1CCN(c2ccccc2)CC1,inactive
15,CCCCN(CCCC)/C(N)=N/c1nc(C)cc(C)n1,inactive
16,O=C(C1CCN(CC2CC=CCC2)CC1)N(CCc1ccccc1)Cc1ccccc1 (configuration not stated),inactive
17,CCOC(=O)c1c(NC(=O)C2CC(Cl)=CCC2C(=O)O)sc2c1CCCCC2 (configuration not stated),inactive
18,COc1ccc(C)cc1N(C(=O)c1snc(C(N)=O)c1N)C(C(=O)NC1CCCCC1)c1ccc(C)o1 (configuration not stated),inactive
19,CCOC(=O)c1c(N)sc(C(O)(C(F)(F)F)C(F)(F)F)c1-c1ccccc1,inactive
20,CNc1nc(NCc2ccccc2)c2ccccc2n1,inactive
